# Measured values: PubChem BioAssay (NCATS)
# Inconclusive results are not listed. A call without a number means that no potency is given here. Activity calls are given as the source filed them. Unless noted, the call rests on the fitted dose curve; in most records, active means well fitted curve in the direction sought with a large enough effect; inconclusive means small, poorly fitted or top-dose-only effect, or another doubt; inactive means no such curve, though single readings can be large; an effect the other way counts as inactive or inconclusive.
# Columns and labels:
# [1] = biological target: Luciferin 4-monooxygenase (Photinus pyralis) (UniProt P08659); experiment: Biochemical firefly luciferase enzyme assay for NPC (AID 624030);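 further: purified P. pyralis luciferase at 10 nM with luciferin and ATP substrate; nearly all actives have a fitted effect of over 70% in size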; conditions: purified P. pyralis luciferase, luminescence, 5 min; series mostly up to 58.6 µM
# Luciferin 4-monooxygenase (Photinus pyralis), sequence (P08659 whole entry, looked up): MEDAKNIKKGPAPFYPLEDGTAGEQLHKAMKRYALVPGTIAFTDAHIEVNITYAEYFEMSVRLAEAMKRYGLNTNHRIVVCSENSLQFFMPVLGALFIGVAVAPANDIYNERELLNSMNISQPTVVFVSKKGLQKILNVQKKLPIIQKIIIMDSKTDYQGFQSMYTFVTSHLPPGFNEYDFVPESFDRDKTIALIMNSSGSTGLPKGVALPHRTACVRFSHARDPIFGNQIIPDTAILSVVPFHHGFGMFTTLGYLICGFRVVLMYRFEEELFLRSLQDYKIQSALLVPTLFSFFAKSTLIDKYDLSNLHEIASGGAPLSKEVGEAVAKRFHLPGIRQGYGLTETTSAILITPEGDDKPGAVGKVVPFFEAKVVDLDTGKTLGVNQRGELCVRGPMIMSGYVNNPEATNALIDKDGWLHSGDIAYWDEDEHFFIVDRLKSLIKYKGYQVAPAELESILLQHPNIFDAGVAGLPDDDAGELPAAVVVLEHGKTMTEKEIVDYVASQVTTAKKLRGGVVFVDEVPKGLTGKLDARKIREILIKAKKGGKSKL
# In short: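 Direct inhibition of firefly luciferase enzyme (10 nM final, 50 mM Tris Acetate) assessed by luminescence within 5 minutes. Percent activity scaled between DMSO and PTC124 positive control, with concentration-effect curves classified by fit quality and response.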
# [2] = S16 Schwann cell viability assay (CellTiter-Glo assay) (AID 624031); conditions: S16 rat Schwann cells viability, 24 h; series mostly up to 57.5 µM;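 further: cellular ATP luminescence as a viability measure; nearly all actives have a fitted effect of over 70% in size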
# In short: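 This viability control uses native rat S16 Schwann cells grown in DMEM plus 10% FBS. After a 24 h compound treatment at 37 °C, CellTiter-Glo luminescence reports ATP content, scaled against DMSO-treated and cell-free wells.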
# [3] = S16 Schwann cell PMP22 intronic element firefly luciferase assay (AID 624032); conditions: S16 rat Schwann cells, PMP22 element FLuc, 24 h; series mostly up to 57.5 µM; further: nearly all actives have a fitted effect of over 30% in size; further: potency means the concentration at half of the fitted maximal effect
# In short: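 Luciferase reporter of PMP22 intronic-element expression in stably transfected S16 rat Schwann cells, read by ONE-Glo luminescence after 24 h compound exposure at 37 C. Activity scaled between DMSO (0%) and positive-control PTC124; concentration-effect curves quality-classified.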
# [4] = S16 Schwann cell PMP22 intronic element beta-lactamase assay (AID 624044; calls by dose curve; further: nearly all actives have a fitted effect of over 15% in size; further: potency means the concentration at half of the fitted maximal effect); conditions: S16 rat Schwann cells, PMP22 element beta-lactamase FRET, 24 h; series mostly up to 38.3 µM
# In short: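 Beta-lactamase reporter under a PMP22 intronic regulatory element in stable S16 rat Schwann cells; 24 h compound exposure. 460 nm blue signal normalized between DMSO (0%) and potassium clavulanate, with 535 nm FRET tracking viability; curves classed by r2 and response.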
# [5] = Cytotoxicity counterscreen for NFkB agonists and antagonists (AID 624476); conditions: NFkB reporter cell line viability counterscreen; series mostly up to 46.1 µM;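 further: cells exposed to compound for 48 hours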; further: potency means the concentration at half of the fitted maximal effect
# [6] = qHTS Assay for Identification of Small Molecule Agonists for NFkB Signaling Pathway. (AID 624478); conditions: NFkB pathway reporter cell assay, agonist mode, cells co-stimulated with 10 pM TNF alpha; series mostly up to 46.1 µM;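 further: compounds tested together with TNF alpha at its EC50 of 10 pM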
# In short: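 Read-out: 460/530 nm emission at 405 nm excitation after 2 h LiveBLAzer loading; ME-180 NFkB-bla reporter cells exposed 5 h at 37 C to compounds with 10 pM TNF alpha final.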
smiles,measurement,setting,value
CC1=C(/C=C/C(C)=C/C=C/C(C)=C/C=C/C=C(C)/C=C/C=C(C)/C=C/C2=C(C)CCCC2(C)C)C(C)(C)CCC1,Potency,[1],inactive
same,Potency,[2],inactive
same,Potency,[3],inactive
O=C(COc1ccc(Cl)cc1)OCCNC12CC3CC(CC(C3)C1)C2,Potency,[1],inactive
same,Potency,[2],inactive
same,Potency,[3],inactive
same,Potency,[4],inactive
NC(=O)Nc1cc(-c2ccc(CN3CCOCC3)c(F)c2)sc1C(=O)N[C@H]1CCCNC1,Potency,[5],0.59 µM (active)
same,outcome,[6],inactive
C[C@@H]1CCN(C(=O)CC#N)C[C@@H]1N(C)c1ncnc2[nH]ccc12,Potency,[5],inactive
same,outcome,[6],inactive
Cc1nnc(C(C)C)n1C1CC2CCC(C1)N2CC[C@H](NC(=O)C1CCC(F)(F)CC1)c1ccccc1 (some centres not stated),Potency,[5],inactive
same,outcome,[6],inactive
O=C(O)CC/C=C\CC[C@H]1[C@@H](N2CCCCC2)[C@@H](O)C[C@@H]1OCc1ccc(-c2ccccc2)cc1,Potency,[5],inactive
same,outcome,[6],inactive
CCC(=O)NCCC1CCc2ccc3c(c21)CCO3 (configuration not stated),Potency,[1],inactive
same,Potency,[3],inactive
same,Potency,[4],inactive
CCCC(=O)O[C@]1(C(=O)CCl)[C@H](C)C[C@@H]2[C@H]3CCC4=CC(=O)C=C[C@]4(C)[C@@]3(F)C(=O)C[C@@]21C,Potency,[1],inactive
same,Potency,[2],inactive
same,Potency,[3],inactive
same,Potency,[4],inactive
COCC(=O)Nc1cc(Sc2ccccc2)ccc1N=C(NC(=O)OC)NC(=O)OC,Potency,[1],inactive
same,Potency,[3],inactive
same,Potency,[4],inactive
Cc1c(C)c2c(c(C)c1O)CC[C@@](C)(CCC[C@H](C)CCC[C@H](C)CCCC(C)C)O2,Potency,[1],inactive
same,Potency,[3],inactive
same,Potency,[4],inactive
Clc1cc(Cl)c(OCC#CI)cc1Cl,Potency,[3],28.7 µM (active)
CCCCC(C)(O)C/C=C/[C@H]1[C@H](O)CC(=O)[C@@H]1CCCCCCC(=O)OC (some centres not stated),Potency,[1],inactive
same,Potency,[2],inactive
same,Potency,[3],0.181 µM (active)
same,Potency,[4],inactive
CCCCCCCCCCCCCC[n+]1ccc(C)cc1,Potency,[1],inactive
same,Potency,[3],2.56 µM (active)
same,Potency,[4],19.9 µM (active)
CN1C(=O)CN2CCc3ccccc3C2c2cc(Cl)ccc21 (configuration not stated),Potency,[1],inactive
same,Potency,[3],inactive
same,Potency,[4],inactive
CN(C)CCCN1c2ccccc2C(C)(C)c2ccccc21,Potency,[1],inactive
same,Potency,[3],inactive
same,Potency,[4],inactive
